Measured values published in PubChem BioAssay AID1159580 (chemical genetic matrix, 2015).
“And” between values parts separate entries of the source, which are not always exact repeats. Equal values may be shown once. The whole screen tested about 5,500 compounds, of which about 2,000 (36%) were called active. Roughly 18% stayed inconclusive and do not appear here. No stated cut-off is given here; in the data, active means normalized growth mostly below about 0.91 (no sharp cut-off); inconclusive means no clear call, values can overlap the other calls; inactive means mostly above about 0.92. The list shows a part of the results.

Experiment: chemical genetic growth profiling, strain panel (AID 1159580);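 further: tested at 20 µM; growth read once vehicle control cultures reached saturation at 30 °C; 1 = growth at the plate median or of vehicle wells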
Details: S. cerevisiae deletion strains, growth OD
[1] = locus YAL013W, strain DEP1, stronger effect = lower value
[2] = locus YAL040C, strain CLN3, stronger effect = lower value
[3] = locus YCL061C, strain MRC1 (second series), stronger effect = lower value
[4] = locus YDR363W, strain ESC2, stronger effect = lower value
[5] = locus YER002W, strain NOP16, stronger effect = lower value
[6] = locus YMR307W, strain GAS1, stronger effect = lower value
[7] = locus YNL153C, strain GIM3, stronger effect = lower value
[8] = locus YNL175C, strain NOP13, stronger effect = lower value
[9] = locus YNL197C, strain WHI3, stronger effect = lower value
[10] = locus YNL224C, strain SQS1, stronger effect = lower value
[11] = locus YOR083W, strain WHI5 (second series), stronger effect = lower value

Measured: normalized growth

Nc1ncnc2c1ncn2[C@@H]1O[C@H](COP(=O)(O)OP(=O)(O)OP(=O)(O)OP(=O)(O)OC[C@@H]2O[C@H](n3cnc4c(N)ncnc43)C(O)[C@@H]2O)[C@H](O)C1O (stereo not given in full)
inactive: [1] 1 | [2] 1.01 | [3] 0.992 | [4] 1.04 | [5] 1.03 | locus YGR229C, strain SMI1, stronger effect = lower value 1.03 | [6] 1.03 | [7] 0.993 | [8] 0.997 | [9] 0.974 | [10] 1 | [11] 0.996 | locus YPL241C, strain CIN2, stronger effect = lower value 0.999

Nc1ncnc2c1ncn2[C@@H]1O[C@H](COP(=O)(O)CP(=O)(O)OP(=O)(O)O)[C@H](O)C1O (stereo not given in full)
inactive: [2] 1.08 | [3] 0.999 | [4] 1 | [5] 0.983 | locus YGR078C, strain PAC10, stronger effect = lower value 1.02 | locus YJR075W, strain HOC1, stronger effect = lower value 1.02 | locus YMR263W, strain SAP30, stronger effect = lower value 1 | [8] 1 | [9] 1 | [10] 0.999 | [11] 1

Nc1ncnc2c1ncn2[C@@H]1O[C@H](CO)[C@H](O)C1O (stereo not given in full)
inactive: [2] 0.999 | [3] 0.998 | [4] 1.01 | [5] 1.01 | [7] 1.04 | [8] 1.02 | [9] 1.02 | [10] 1.02 | [11] 1.07

Nc1ncnc2c1ncn2C1C[C@H](O)[C@@H](CO)O1 (stereo not given in full)
active: locus YLR113W, strain HOG1, stronger effect = lower value 0.845
inactive: [1] 0.998 | locus YAL021C, strain ccr4, stronger effect = lower value 1.03 | locus YAL026C, strain drs2, stronger effect = lower value 1.02 | locus YAL030W, strain snc1, stronger effect = lower value 1.01 | locus YBL061C, strain skt5, stronger effect = lower value 1.01 | locus YBR009C, strain hhf1, stronger effect = lower value 1.02 | locus YBR021W, strain FUR4, stronger effect = lower value 1.02 | locus YBR023C, strain chs3, stronger effect = lower value 1 | locus YBR171W, strain sec66, stronger effect = lower value 1.03 | locus YBR229C, strain ROT2, stronger effect = lower value 0.962 | locus YBR231C, strain swc5, stronger effect = lower value 1.01 | locus YBR279W, strain paf1, stronger effect = lower value 1.01 | locus YCL011C, strain gbp2, stronger effect = lower value 1.02 | locus YCL016C, strain dcc1, stronger effect = lower value 1.01 | locus YCL029C, strain bik1, stronger effect = lower value 0.998 | locus YCL061C, strain MRC1, stronger effect = lower value 1.02 | locus YCL069W, strain vba3, stronger effect = lower value 1.01 | locus YCR088W, strain abp1, stronger effect = lower value 1.01 | locus YDL005C, strain med2, stronger effect = lower value 1.02 | locus YDL035C, strain GPR1, stronger effect = lower value 0.99 | locus YDL040C, strain nat1, stronger effect = lower value 1.01 | locus YDL074C, strain BRE1, stronger effect = lower value 1.01 | locus YDL101C, strain DUN1, stronger effect = lower value 0.99 | locus YDL185W, strain tfp1, stronger effect = lower value 0.986 | locus YDL192W, strain arf1, stronger effect = lower value 1 | locus YDR001C, strain nth1, stronger effect = lower value 1.01 | locus YDR069C, strain doa4, stronger effect = lower value 1.02 | locus YDR101C, strain arx1, stronger effect = lower value 1.04 | locus YDR137W, strain rgp1, stronger effect = lower value 1.02 | locus YDR159W, strain sac3, stronger effect = lower value 1.03 | locus YDR162C, strain NBP2, stronger effect = lower value 0.984 | locus YDR195W, strain ref2 0.994 | locus YDR297W, strain sur2, stronger effect = lower value 1.01 | locus YDR318W, strain mcm21, stronger effect = lower value 0.968 | locus YDR334W, strain swr1, stronger effect = lower value 1.01 | locus YDR335W, strain msn5, stronger effect = lower value 1 | locus YDR388W, stronger effect = lower value 0.993 | locus YDR392W, strain spt3, stronger effect = lower value 1.01 | locus YDR502C, strain sam2, stronger effect = lower value 0.991 | locus YEL003W, strain gim4, stronger effect = lower value 1.02 | locus YEL037C, strain rad23, stronger effect = lower value 1 | locus YEL061C, strain CIN8 (second series), stronger effect = lower value 1.02 | locus YEL061C, strain CIN8, stronger effect = lower value 1 | locus YER015W, strain faa2, stronger effect = lower value 1.01 | locus YER016W, strain bim1, stronger effect = lower value 1.02 | locus YER110C, stronger effect = lower value 0.993 | locus YER111C, strain swi4, stronger effect = lower value 1.02 | locus YER155C, strain BEM2 (second series), stronger effect = lower value 1.03 | locus YER155C, strain BEM2, stronger effect = lower value 0.998 | locus YER167W, strain BCK2, stronger effect = lower value 0.996 | locus YFR010W, strain ubp6, stronger effect = lower value 1.01 | locus YGL078C, strain dbp3, stronger effect = lower value 0.997 | locus YGL086W, strain mad1, stronger effect = lower value 1.06 | locus YGL167C, strain pmr1, stronger effect = lower value 1.02 | locus YGL173C, strain kem1, stronger effect = lower value 1.02 | locus YGL227W, strain vid30, stronger effect = lower value 1.01 | locus YGL240W, strain doc1, stronger effect = lower value 1.02 | locus YGL248W, strain PDE1, stronger effect = lower value 0.981 | locus YGL253W, strain hxk2, stronger effect = lower value 1.02 | locus YGR135W, strain pre9, stronger effect = lower value 0.98 | locus YGR252W, strain gcn5, stronger effect = lower value 0.953 | locus YHR013C, strain ard1, stronger effect = lower value 1.01 | locus YHR027C, strain rpn1, stronger effect = lower value 1 | locus YHR079C, strain IRE1 (second series), stronger effect = lower value 0.99 | locus YHR079C, strain IRE1, stronger effect = lower value 0.872 | locus YHR094C, strain hxt1, stronger effect = lower value 0.987 | locus YHR129C, strain ARP1, stronger effect = lower value 0.989 | locus YHR142W, strain chs7, stronger effect = lower value 1.02 | locus YHR200W, strain rpn10, stronger effect = lower value 0.987 | locus YIL066C, strain RNR3, stronger effect = lower value 0.986 | locus YIL073C, strain SPO22, stronger effect = lower value 0.994 | locus YIL125W, strain kgd1, stronger effect = lower value 0.994 | locus YIR030C, strain dcg1, stronger effect = lower value 0.991 | locus YJL092W, strain hpr5, stronger effect = lower value 1.01 | locus YJL095W, strain BCK1 (second series), stronger effect = lower value 1.01 | locus YJL095W, strain BCK1, stronger effect = lower value 0.989 and 0.886 | locus YJL115W, strain asf1, stronger effect = lower value 1.01 | locus YJL129C, strain trk1, stronger effect = lower value 1.03 | locus YJL134W, strain LCB3, stronger effect = lower value 0.996 | locus YJL154C, strain vps35, stronger effect = lower value 1.02 | locus YJL164C, strain tpk1, stronger effect = lower value 1.01 | locus YJL166W, strain qcr8, stronger effect = lower value 1.03 | locus YJL168C, strain set2, stronger effect = lower value 0.995 | locus YJL187C, strain SWE1 (second series), stronger effect = lower value 0.99 | locus YJL187C, strain SWE1, stronger effect = lower value 1.01 | locus YJR043C, strain POL32, stronger effect = lower value 0.996 | locus YJR066W, strain TOR1, stronger effect = lower value 0.853 | locus YKL009W, strain mrt4, stronger effect = lower value 0.987 | locus YKL068W, stronger effect = lower value 0.991 | locus YKL085W, strain MDH1 (second series), stronger effect = lower value 0.997 | locus YKL085W, strain MDH1, stronger effect = lower value 0.997 | locus YKL160W, strain elf1, stronger effect = lower value 1.01 | locus YKL190W, strain CNB1, stronger effect = lower value 0.993 | locus YKR001C, strain vps1, stronger effect = lower value 1.01 | locus YKR026C, strain gcn3, stronger effect = lower value 1.02 | locus YKR091W, strain srl3, stronger effect = lower value 1.01 | locus YLL001W, strain dnm1, stronger effect = lower value 1.02 | locus YLL026W, stronger effect = lower value 1.01 | locus YLL041C, strain sdh2, stronger effect = lower value 1.02 | locus YLR027C, strain aat2, stronger effect = lower value 1.02 | locus YLR039C, strain RIC1, stronger effect = lower value 1.04 | locus YLR058C, strain SHM2, stronger effect = lower value 0.985 | locus YLR102C, strain apc9, stronger effect = lower value 0.999 | locus YLR221C, strain rsa3, stronger effect = lower value 1.01 | locus YLR258W, strain gsy2, stronger effect = lower value 1.01 | locus YLR262C, strain YPT6 (second series), stronger effect = lower value 0.998 | locus YLR262C, strain YPT6, stronger effect = lower value 1.04 | locus YLR268W, strain sec22, stronger effect = lower value 1.04 | locus YLR320W, strain mms22, stronger effect = lower value 1.03 | locus YLR330W, strain CHS5, stronger effect = lower value 0.994 | locus YLR342W, strain FKS1 (second series), stronger effect = lower value 1.02 | locus YLR342W, strain FKS1, stronger effect = lower value 1.03 | locus YLR357W, strain rsc2, stronger effect = lower value 1.01 | locus YLR370C, strain arc18, stronger effect = lower value 1.02 | locus YLR371W, strain rom2, stronger effect = lower value 0.98 | locus YLR384C, strain iki3, stronger effect = lower value 1.01 | locus YLR418C, strain cdc73, stronger effect = lower value 0.966 | locus YML016C, strain PPZ1, stronger effect = lower value 0.997 | locus YML032C, strain rad52, stronger effect = lower value 0.966 | locus YML120C, strain ndi1, stronger effect = lower value 1.01 | locus YML124C, strain tub3, stronger effect = lower value 0.99 | locus YMR058W, strain fet3, stronger effect = lower value 1.02 | locus YMR078C, strain ctf18, stronger effect = lower value 0.993 | locus YMR125W, strain sto1, stronger effect = lower value 1.01 | locus YMR129W, stronger effect = lower value 1.01 | locus YMR205C, strain PFK2, stronger effect = lower value 1.05 | locus YMR223W, strain ubp8, stronger effect = lower value 0.986 | locus YMR231W, strain pep5, stronger effect = lower value 0.991 | [6] 0.988 | locus YNL067W, strain RPL9B, stronger effect = lower value 0.995 | locus YNL071W, strain lat1, stronger effect = lower value 1.02 | [7] 0.987 | locus YNL183C, strain NPR1, stronger effect = lower value 0.855 | locus YNL209W, strain ssb2, stronger effect = lower value 1.01 | locus YNL233W, strain BNI4, stronger effect = lower value 1 | locus YNL248C, strain rpa49, stronger effect = lower value 1.01 | locus YNL250W, strain rad50, stronger effect = lower value 0.987 | locus YNL271C, strain bni1, stronger effect = lower value 0.992 | locus YNL298W, strain CLA4, stronger effect = lower value 0.989 | locus YNL307C, strain MCK1, stronger effect = lower value 1.01 | locus YNL322C, strain KRE1 (second series), stronger effect = lower value 1.02 | locus YNR049C, strain mso1, stronger effect = lower value 1.01 | locus YNR052C, strain pop2, stronger effect = lower value 0.985 | locus YOL012C, strain htz1 0.909 | locus YOL147C, strain pex11, stronger effect = lower value 0.995 | locus YOR001W, strain rrp6, stronger effect = lower value 1.02 | locus YOR061W, strain CKA2, stronger effect = lower value 0.967 | locus YOR069W, strain VPS5, stronger effect = lower value 1 | locus YOR070C, strain gyp1, stronger effect = lower value 0.999 | locus YOR080W, strain dia2, stronger effect = lower value 1.02 | locus YOR083W, strain WHI5, stronger effect = lower value 1.01 | locus YOR106W, strain vam3, stronger effect = lower value 1.01 | locus YOR136W, strain idh2, stronger effect = lower value 1 | locus YOR144C, strain elg1, stronger effect = lower value 0.988 | locus YOR184W, strain ser1, stronger effect = lower value 0.988 | locus YOR231W, strain MKK1, stronger effect = lower value 0.873 | locus YOR265W, strain rbl2, stronger effect = lower value 0.987 | locus YOR270C, strain vph1, stronger effect = lower value 1.03 | locus YOR290C, strain snf2, stronger effect = lower value 1.02 | locus YOR316C, strain cot1, stronger effect = lower value 0.994 | locus YPL051W, strain arl3, stronger effect = lower value 1.01 | locus YPL078C, strain atp4, stronger effect = lower value 1.01 | locus YPL106C, strain sse1, stronger effect = lower value 1.02 | locus YPL240C, strain hsp82, stronger effect = lower value 1 | locus YPL256C, strain CLN2, stronger effect = lower value 0.911 | locus YPR119W, strain clb2, stronger effect = lower value 0.993 | locus YPR141C, strain kar3, stronger effect = lower value 0.988 | locus YPR163C, strain tif3, stronger effect = lower value 1 | locus YPR167C, strain met16, stronger effect = lower value 0.989 | strain wtn01, stronger effect = lower value 1.03
0.995 (inactive) and 0.849 (active): locus YHR030C, strain SLT2, stronger effect = lower value
